# Records with an inconclusive call do not appear. Activity calls are given as the source filed them. How the source made its calls: active means hit-call score of the fitted dose curve at least 0.9, where 1 is the maximum; inconclusive means response in the unintended direction; inactive means score below 0.9.
# How the values were obtained:
# [1] = target: human Neurokinin, NK2 Receptor, TACR2 (gene 6865) (UniProt P21452); experiment: NVS_GPCR_hNK2: NovaScreen (NVS) G Protein-Coupled Receptor Assay for human Neurokinin, NK2 Receptor (AID 2283278);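 further: actives reduce bound radioligand signal relative to DMSO baseline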
# Sequence of human Neurokinin, NK2 Receptor, TACR2 (gene 6865) (P21452 whole entry, looked up): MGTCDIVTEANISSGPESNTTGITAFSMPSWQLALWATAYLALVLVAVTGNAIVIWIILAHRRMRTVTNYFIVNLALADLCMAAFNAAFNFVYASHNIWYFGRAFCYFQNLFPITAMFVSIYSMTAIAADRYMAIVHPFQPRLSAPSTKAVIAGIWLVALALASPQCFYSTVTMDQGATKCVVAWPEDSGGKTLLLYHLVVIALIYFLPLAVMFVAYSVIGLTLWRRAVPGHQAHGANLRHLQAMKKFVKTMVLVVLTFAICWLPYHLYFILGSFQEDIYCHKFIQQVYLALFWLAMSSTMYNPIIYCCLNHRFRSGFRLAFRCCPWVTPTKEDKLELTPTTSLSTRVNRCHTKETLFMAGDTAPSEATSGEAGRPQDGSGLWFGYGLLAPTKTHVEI
# Method in brief: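 Radioligand binding on membranes from CHO cells expressing receptor, filter-based scintillation read 4 h after dosing. Initial duplicate screen at 25 uM, actives in concentration series; loss of signal versus DMSO.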
# [2] = target: human Neurotensin Receptor (NTS), NTSR1 (gene 4923) (UniProt P30989); experiment: NVS_GPCR_hNTS: NovaScreen (NVS) G Protein-Coupled Receptor Assay for human Neurotensin Receptor (NTS) (AID 2283279)
# Sequence of human Neurotensin Receptor (NTS), NTSR1 (gene 4923) (P30989 whole entry, looked up): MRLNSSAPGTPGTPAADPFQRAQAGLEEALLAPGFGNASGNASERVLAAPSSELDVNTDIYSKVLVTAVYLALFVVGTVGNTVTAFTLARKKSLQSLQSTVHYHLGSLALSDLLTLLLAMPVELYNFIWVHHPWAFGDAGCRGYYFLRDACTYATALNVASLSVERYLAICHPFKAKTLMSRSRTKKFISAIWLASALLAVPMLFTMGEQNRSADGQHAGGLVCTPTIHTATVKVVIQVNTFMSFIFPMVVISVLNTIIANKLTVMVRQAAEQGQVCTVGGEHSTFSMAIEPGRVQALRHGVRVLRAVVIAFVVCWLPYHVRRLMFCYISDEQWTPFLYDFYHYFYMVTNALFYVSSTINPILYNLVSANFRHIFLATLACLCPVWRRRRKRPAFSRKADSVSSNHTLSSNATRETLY
# Method in brief: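 Compounds competed with a radiolabelled ligand for binding to CHO-derived human neurotensin receptor; bound signal counted after filtration, 1 h. Screened first at a single concentration of 25 uM in duplicate, then concentration series to 50 uM maximum for actives.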
# [3] = target: human Vasopressin 1A Receptor (V1A), AVPR1A (gene 552) (UniProt P37288); experiment: NVS_GPCR_hV1A: NovaScreen (NVS) G Protein-Coupled Receptor Assay for human Vasopressin 1A Receptor (V1A) (AID 2283284)
# Sequence of human Vasopressin 1A Receptor (V1A), AVPR1A (gene 552) (P37288 whole entry, looked up): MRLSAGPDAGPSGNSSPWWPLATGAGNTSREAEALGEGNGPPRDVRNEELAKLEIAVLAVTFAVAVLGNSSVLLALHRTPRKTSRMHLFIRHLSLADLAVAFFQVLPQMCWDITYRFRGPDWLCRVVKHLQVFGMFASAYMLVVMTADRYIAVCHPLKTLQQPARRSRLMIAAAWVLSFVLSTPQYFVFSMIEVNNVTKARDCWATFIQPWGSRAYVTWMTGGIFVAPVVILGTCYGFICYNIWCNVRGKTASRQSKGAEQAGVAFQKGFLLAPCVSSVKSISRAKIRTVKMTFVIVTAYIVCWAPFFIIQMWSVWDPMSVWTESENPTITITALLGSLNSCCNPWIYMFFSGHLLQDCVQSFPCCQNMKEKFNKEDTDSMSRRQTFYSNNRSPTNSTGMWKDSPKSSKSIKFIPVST
# Method in brief: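 Single-concentration duplicate screen at 25 uM, with concentration-response follow-up (top 50 uM) for actives. The assay measured displacement of a radioligand from human platelet-derived receptor after 1.5 h, detected by filtration and scintillation counting.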
# [4] = target: mouse Cholecystokinin, CCK1 Receptor (CCKA), Cckar (gene 12425) (UniProt O08786); experiment: NVS_GPCR_mCCKAPeripheral: NovaScreen (NVS) G Protein-Coupled Receptor Assay for mouse Cholecystokinin, CCK1 Receptor (CCKA) (AID 2283285)
# Sequence of mouse Cholecystokinin, CCK1 Receptor (CCKA), Cckar (gene 12425) (O08786 whole entry, looked up): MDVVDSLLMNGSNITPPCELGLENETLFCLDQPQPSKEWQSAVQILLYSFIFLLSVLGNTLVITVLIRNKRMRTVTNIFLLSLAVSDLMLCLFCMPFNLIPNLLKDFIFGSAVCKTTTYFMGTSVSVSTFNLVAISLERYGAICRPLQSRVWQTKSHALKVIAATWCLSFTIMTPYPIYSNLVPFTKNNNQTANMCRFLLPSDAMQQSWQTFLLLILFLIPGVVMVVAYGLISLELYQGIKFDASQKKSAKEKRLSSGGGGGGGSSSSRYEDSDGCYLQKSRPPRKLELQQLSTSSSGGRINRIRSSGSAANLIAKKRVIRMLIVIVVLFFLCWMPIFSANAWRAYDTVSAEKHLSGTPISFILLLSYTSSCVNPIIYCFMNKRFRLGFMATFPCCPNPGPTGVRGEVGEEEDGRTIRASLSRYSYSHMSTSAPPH
# Method in brief: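 Chemicals were first screened in duplicate at 25 uM, with those meeting threshold (e.g., 30% inhibition) retested in singleton concentration series to 50 uM maximum. Binding of radioligand to mouse pancreatic membranes was read after 2 h by filtration and scintillation counting.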
# [5] = system: rabbit Platelet Activating Factor Receptor (PAF), gene 100354046; experiment: NVS_GPCR_rabPAF: NovaScreen (NVS) G Protein-Coupled Receptor Assay for rabbit Platelet Activating Factor Receptor (PAF) (AID 2283287)
# Method in brief: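 Rabbit platelet membrane preparation; radioligand displacement read by filter-based scintillation counting 1 h after dosing, loss of signal versus DMSO. Primary screen in duplicate at 25 uM, actives followed up in concentration series.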
# [6] = system: 5-hydroxytryptamine receptor 2C (pig); experiment: NVS_GPCR_p5HT2C: NovaScreen (NVS) G Protein-Coupled Receptor Assay for pig Serotonin, 5-Hydroxytryptamine Receptor 2C (5HT2C) (AID 2283288)
# Method in brief: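 Radioligand displacement on membranes from pig choroid plexus, detected by filter scintillation counting after 1 h. Tested first at a single 25 uM in duplicate, then in concentration-response for actives; DMSO served as baseline.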
# [7] = target: human Thromboxane A2 Receptor (TXA2), TBXA2R (gene 6915) (UniProt P21731); experiment: NVS_GPCR_hTXA2: NovaScreen (NVS) G Protein-Coupled Receptor Assay for human Thromboxane A2 Receptor (TXA2) (AID 2283282);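 further: actives reduce bound radioligand signal relative to DMSO baseline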
# Sequence of human Thromboxane A2 Receptor (TXA2), TBXA2R (gene 6915) (P21731 whole entry, looked up): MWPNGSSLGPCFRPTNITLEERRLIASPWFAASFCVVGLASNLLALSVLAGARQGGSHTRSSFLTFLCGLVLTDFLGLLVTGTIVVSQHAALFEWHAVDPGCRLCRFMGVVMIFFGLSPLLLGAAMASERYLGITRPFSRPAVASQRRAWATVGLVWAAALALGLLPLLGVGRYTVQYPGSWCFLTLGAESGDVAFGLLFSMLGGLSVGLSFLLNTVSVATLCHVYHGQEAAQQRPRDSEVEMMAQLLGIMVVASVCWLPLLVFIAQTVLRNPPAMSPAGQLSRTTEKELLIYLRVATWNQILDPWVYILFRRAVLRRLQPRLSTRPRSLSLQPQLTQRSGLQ
# Method in brief: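 Cell-free radioligand binding on membrane protein from human platelets; radioligand displacement read by filter-based scintillation counting after 1 h. Primary screen in duplicate at 25 uM, actives then run in concentration series; loss of signal versus DMSO.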
# [8] = target: human Opioid Receptor Delta 1 (Opiate D1), OPRD1 (gene 4985) (UniProt P41143); experiment: NVS_GPCR_hOpiate_D1: NovaScreen (NVS) G Protein-Coupled Receptor Assay for human Opioid Receptor Delta 1 (Opiate D1) (AID 2283280)
# Sequence of human Opioid Receptor Delta 1 (Opiate D1), OPRD1 (gene 4985) (P41143 whole entry, looked up): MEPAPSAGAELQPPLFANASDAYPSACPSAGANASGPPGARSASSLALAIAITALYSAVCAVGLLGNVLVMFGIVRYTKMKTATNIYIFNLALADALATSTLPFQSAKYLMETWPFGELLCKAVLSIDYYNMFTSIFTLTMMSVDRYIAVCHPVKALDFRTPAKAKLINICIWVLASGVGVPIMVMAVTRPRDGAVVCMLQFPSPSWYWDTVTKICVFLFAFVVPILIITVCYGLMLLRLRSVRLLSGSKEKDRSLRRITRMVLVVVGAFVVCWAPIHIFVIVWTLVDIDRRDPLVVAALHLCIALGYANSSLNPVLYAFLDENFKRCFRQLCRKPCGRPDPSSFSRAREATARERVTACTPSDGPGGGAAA
# Method in brief: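 Membrane preparations from CHO cells bearing the human receptor were incubated 1 h with test chemical, and bound radioligand was counted after filtration. Actives from 25 uM duplicate screening were retested in concentration-response.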
# [9] = target: rat Serotonin, 5-Hydroxytryptamine Receptor 1 (5HT1), Non-Selective Binding, Htr1a (gene 24473) (UniProt P19327); experiment: NVS_GPCR_r5HT1_NonSelective: NovaScreen (NVS) G Protein-Coupled Receptor Assay for rat Serotonin, 5-Hydroxytryptamine Receptor 1 (5HT1), Non-Selective Binding (AID 2283286)
# Sequence of rat Serotonin, 5-Hydroxytryptamine Receptor 1 (5HT1), Non-Selective Binding, Htr1a (gene 24473) (P19327 whole entry, looked up): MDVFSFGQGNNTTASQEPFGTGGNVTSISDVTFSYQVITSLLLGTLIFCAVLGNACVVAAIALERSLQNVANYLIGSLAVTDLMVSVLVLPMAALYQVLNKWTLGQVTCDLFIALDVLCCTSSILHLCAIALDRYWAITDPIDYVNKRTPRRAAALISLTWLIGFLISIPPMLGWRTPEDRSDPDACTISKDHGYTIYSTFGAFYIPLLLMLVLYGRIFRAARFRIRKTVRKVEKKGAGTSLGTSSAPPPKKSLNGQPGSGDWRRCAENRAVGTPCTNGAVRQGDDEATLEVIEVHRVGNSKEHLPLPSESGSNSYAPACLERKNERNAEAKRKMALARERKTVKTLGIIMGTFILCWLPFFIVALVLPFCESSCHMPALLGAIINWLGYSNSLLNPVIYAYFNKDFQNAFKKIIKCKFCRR
# Method in brief: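 Binding of a radioligand to rat cortex membranes is read by filtration and scintillation counting after 1 h. Compounds were screened at 25 uM in duplicate. Actives were then titrated to a top of 50 uM. DMSO is the baseline.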
structure (smiles),measurement,setting,value
CCCCCCCCCCCC[N+](C)(C)C,AC50,[1],18.6 µM (active)
same,AC50,[2],11.7 µM (active)
same,outcome,[3],inactive
same,AC50,[4],20.6 µM (active)
same,AC50,[5],9.15 µM (active)
same,AC50,[6],25 µM (active)
Cc1occc1C(=O)Nc1ccc(C(=O)N2CCC(F)(F)/C(=C\C(=O)N3CCC(N4CCCCC4)CC3)c3ccccc32)cc1,AC50,[3],0.00237 µM (active)
same,AC50,[5],2.76 µM (active)
same,outcome,[6],inactive
O=C1O[C@H]([C@@H](O)CO)C(O)=C1O,AC50,[7],8.76 µM (active)
CN(C[C@@H](CC[N+]12CCC(C3CCCCC3)(CC1)CC2)c1ccc(Cl)c(Cl)c1)C(=O)c1cc(C(F)(F)F)cc(C(F)(F)F)c1,AC50,[1],0.0311 µM (active)
same,AC50,[7],25 µM (active)
same,AC50,[6],25 µM (active)
CCCC(=O)OCCC(C)C,AC50,[2],15 µM (active)
NCc1cccc(C2CCN(C(=O)c3ccc(C#Cc4ccccc4F)o3)CC2)c1,AC50,[1],2.9 µM (active)
same,AC50,[8],10.2 µM (active)
same,AC50,[4],13.6 µM (active)
same,AC50,[9],4.96 µM (active)
same,AC50,[5],9.21 µM (active)
same,AC50,[6],8.02 µM (active)
CCCOC(=O)c1cc(O)c(O)c(O)c1,outcome,[1],inactive
